Data on 32 compounds can be found in PubChem BioAssay.

SMILES strings stand for the structures. “And” between values parts separate entries of the source, which are not always exact repeats. Equal entries are not always repeated.

The first assay in a line: small molecules captured by biotinylated probe aFST – biochemical, small-molecule microarray, fluorescence 635/667, stem cell growth factor project, primary screen (AID 1086).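 Note: score merges 667 nm fluorescence with signal-to-noise of each printed compound spot.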 The note with it: higher = more signal.
`CCCC=C(CCC)[C@@H](NP(=O)(c1ccccc1)c1ccccc1)c1ccccc1` came in with a composite z-score of 0.714.

`COC(=O)[C@H]1C(=O)c2ccccc2O[C@@](C(=O)OC)(c2ccccc2)[C@@H]1c1ccccc1` displayed a composite z-score of -0.204.

The compound `C[C@@H]1Cc2c(cnc3c2CN(C)CC3)CO1` displayed a composite z-score of 0.0686.

`COc1cc2c(cc1O)C(C)N(C)CC2` (centres undefined) yielded a composite z-score of -0.0662.

Compound `CN1CCc2nc(CO)c(CO)cc2C1` displayed a composite z-score of 0.242.

The compound `COC(=O)C1(C)C=C2C(=C(C)C(=O)C2C)CN1` (centres undefined) had a composite z-score of 0.706.

As to `CC1N(P(=O)(c2ccccc2)c2ccccc2)CC(O)(c2ccccc2)CC12CC2` (centres undefined), the composite z-score was -0.0551 and 1.02.

Turning to `OCc1ccc(C2=CC(c3cccs3)N(Cc3cccc(OC(F)(F)F)c3)CC2)cc1` (centres undefined), the composite z-score is -0.0002.

On to `CN1CCC(c2ccc(CO)cc2)=CC1C1CC1` (centres undefined), for which the composite z-score is -0.337.

`COC(=O)[C@H]1[C@@H](O)[C@@]2(O)c3c(OC)cc(OC)cc3O[C@@]2(c2ccc(OC)cc2)[C@@H]1c1ccccc1`: the composite z-score stood at 0.0836.

For `CN1CCC(c2ccc(CO)cc2)=CC1c1cccs1` (centres undefined), the composite z-score came to 0.13.

Take `COC(=O)[C@@]1(Cc2ccc(F)cc2)[C@H]2c3cc(C(=O)N(C)C)[nH]c3C[C@H]2CN1C(=O)c1ccccc1`: the composite z-score amounted to 0.656.

For the compound `CCCc1cc2c(n1Cc1ccc(C)cc1)C(C)C1CN(C(=O)c3ccccc3)C(C)(C(=O)OC)C21` (centres undefined), the composite z-score stood at 1.95.

As to `COc1cc2c(cc1O)C=[N+](C)CC2`, the composite z-score turned out to be 0.169.

`CCCc1cc2c(n1Cc1ccco1)C(C)C1CN(C(=O)c3ccccc3)C(C)(C(=O)OC)C21` (centres undefined) showed a composite z-score of 0.802.

In turn, `CCCC[C@@H]1C[C@H]1[C@@H](NP(=O)(c1ccccc1)c1ccccc1)c1ccc(Cl)cc1` gave a composite z-score of -0.22.

As to `COC(=O)[C@@]1(Cc2ccccc2)[C@H]2c3cc(C(=O)N(C)C)[nH]c3C[C@H]2CN1C(=O)c1ccccc1`, the composite z-score was -0.0765.

With `CCCc1cc2c(n1Cc1cccc(Cl)c1)C(C)C1CN(C(=O)c3ccccc3)C(C)(C(=O)OC)C21` (centres undefined), the composite z-score was determined as 0.578.

Compound `COC(=O)[C@H]1[C@H](c2ccccc2)C(=O)[C@]2(O)c3ccccc3O[C@@]12c1ccccc1` yielded a composite z-score of -0.12.

Regarding `C[C@H]1O[C@H]2C3=C(C(=O)[C@@H]4O[C@@H]4[C@@H]3O)[C@@H]1[C@@H]1[C@@H](C)OC=C3[C@@H](O)[C@H]4O[C@H]4C(=O)[C@]312`, the composite z-score is -0.293.

`CCc1cc2c(nc1CC)CCN(CCC(C)=NOC)C2` displayed a composite z-score of 0.497.

`O=P(c1ccccc1)(c1ccccc1)N1CC2(CC2)CC(O)(c2ccccc2)C1` (centres undefined): the composite z-score was found to be 0.553.

In turn, `OCc1ccc(C2=CC(C3CC3)N(Cc3sc4ccccc4c3Cl)CC2)cc1` (centres undefined) had a composite z-score of 0.19.

Take `C=C(CC1(C(C)NP(=O)(c2ccccc2)c2ccccc2)CC1)c1ccccc1` (centres undefined): the composite z-score was 0.881.

`C=C(CC1(CNP(=O)(c2ccccc2)c2ccccc2)CC1)c1ccccc1`: the composite z-score turned out to be 0.622.

As for `CCOC(=O)[C@H]1CC=C2C(=O)Oc3ccccc3[C@@H]21`, the composite z-score is -0.203.

`CCOC(=O)[C@H]1CC=C2C(=O)Oc3ccc(Br)cc3[C@@H]21` had a composite z-score of -0.598.

`C[C@@H]1OC=C2[C@@H](O)[C@H]3O[C@H]3C(=O)[C@]23[C@H]1[C@H]1C2=C([C@@H](O)[C@H]4O[C@H]4C2=O)[C@@H]3O[C@@H]1C` returned a composite z-score of -0.192.

`COC(=O)[C@@]1(Cc2ccccc2)[C@H]2c3cc(C(=O)N(C)C)n(C)c3C[C@H]2CN1C(=O)c1ccccc1`: the composite z-score was found to be 0.566.

The compound `c1ccc(-c2cc3c(nc2-c2ccccc2)CCNC3)cc1` had a composite z-score of 0.0294.

Compound `COC(=O)NCC=Cc1nc(CCC=CC(=O)O[C@H]2CC3CC(=O)O[C@@H](C=CCC(C)C)C[C@@H]4CC[C@H](C)[C@@H](C[C@@H](OC)C[C@H](C2)O3)O4)co1` registered a composite z-score of -0.15.

On to `CCCc1cc2c(n1CCO)C(C)C1CN(C(=O)c3ccccc3)C(C)(C(=O)OC)C21` (centres undefined), for which the composite z-score was determined as 1.44.

The nature of another assay: binders of probe aHhip on microarray, primary screen, stem cell growth factor project, biochemical, small-molecule microarray, fluorescence 635/667 (AID 1087).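 Note: score merges spot fluorescence at 667nm with spot signal to noise ratio.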 To be noted: higher = more signal.
`CCCC=C(CCC)[C@@H](NP(=O)(c1ccccc1)c1ccccc1)c1ccccc1` came in with a composite z-score of 0.408.

In turn, `COC(=O)[C@H]1C(=O)c2ccccc2O[C@@](C(=O)OC)(c2ccccc2)[C@@H]1c1ccccc1` yielded a composite z-score of -0.134.

In the case of `C[C@@H]1Cc2c(cnc3c2CN(C)CC3)CO1`, the composite z-score turned out to be 0.312.

For `COc1cc2c(cc1O)C(C)N(C)CC2` (centres undefined), the composite z-score was determined as 0.176.

`CN1CCc2nc(CO)c(CO)cc2C1` registered a composite z-score of 0.0881.

Take `COC(=O)C1(C)C=C2C(=C(C)C(=O)C2C)CN1` (centres undefined): the composite z-score is 0.107.

As for `CC1N(P(=O)(c2ccccc2)c2ccccc2)CC(O)(c2ccccc2)CC12CC2` (centres undefined), the composite z-score was 0.238 and 0.535.

Compound `OCc1ccc(C2=CC(c3cccs3)N(Cc3cccc(OC(F)(F)F)c3)CC2)cc1` (centres undefined) gave a composite z-score of 0.0908.

Consider `CN1CCC(c2ccc(CO)cc2)=CC1C1CC1` (centres undefined), for which the composite z-score is -0.164.

For `COC(=O)[C@H]1[C@@H](O)[C@@]2(O)c3c(OC)cc(OC)cc3O[C@@]2(c2ccc(OC)cc2)[C@@H]1c1ccccc1`, the composite z-score is -0.152.

`CN1CCC(c2ccc(CO)cc2)=CC1c1cccs1` (centres undefined) registered a composite z-score of -0.134.

For the compound `COC(=O)[C@@]1(Cc2ccc(F)cc2)[C@H]2c3cc(C(=O)N(C)C)[nH]c3C[C@H]2CN1C(=O)c1ccccc1`, the composite z-score is -0.236.

`CCCc1cc2c(n1Cc1ccc(C)cc1)C(C)C1CN(C(=O)c3ccccc3)C(C)(C(=O)OC)C21` (centres undefined) displayed a composite z-score of 0.321.

As to `COc1cc2c(cc1O)C=[N+](C)CC2`, the composite z-score is -0.639.

The compound `CCCc1cc2c(n1Cc1ccco1)C(C)C1CN(C(=O)c3ccccc3)C(C)(C(=O)OC)C21` (centres undefined) came in with a composite z-score of 1.05.

Take `CCCC[C@@H]1C[C@H]1[C@@H](NP(=O)(c1ccccc1)c1ccccc1)c1ccc(Cl)cc1`: the composite z-score was -0.0994.

`COC(=O)[C@@]1(Cc2ccccc2)[C@H]2c3cc(C(=O)N(C)C)[nH]c3C[C@H]2CN1C(=O)c1ccccc1`: the composite z-score stood at 0.0176.

Turning to `CCCc1cc2c(n1Cc1cccc(Cl)c1)C(C)C1CN(C(=O)c3ccccc3)C(C)(C(=O)OC)C21` (centres undefined), the composite z-score came out at 0.192.

Turning to `COC(=O)[C@H]1[C@H](c2ccccc2)C(=O)[C@]2(O)c3ccccc3O[C@@]12c1ccccc1`, the composite z-score is -0.236.

The compound `C[C@H]1O[C@H]2C3=C(C(=O)[C@@H]4O[C@@H]4[C@@H]3O)[C@@H]1[C@@H]1[C@@H](C)OC=C3[C@@H](O)[C@H]4O[C@H]4C(=O)[C@]312` came in with a composite z-score of -0.0994.

For the compound `CCc1cc2c(nc1CC)CCN(CCC(C)=NOC)C2`, the composite z-score was found to be 0.113.

Regarding `O=P(c1ccccc1)(c1ccccc1)N1CC2(CC2)CC(O)(c2ccccc2)C1` (centres undefined), the composite z-score turned out to be 0.21.

`OCc1ccc(C2=CC(C3CC3)N(Cc3sc4ccccc4c3Cl)CC2)cc1` (centres undefined): the composite z-score was -0.0296.

`C=C(CC1(C(C)NP(=O)(c2ccccc2)c2ccccc2)CC1)c1ccccc1` (centres undefined): the composite z-score was 0.113.

In the case of `C=C(CC1(CNP(=O)(c2ccccc2)c2ccccc2)CC1)c1ccccc1`, the composite z-score was -0.0618.

The compound `CCOC(=O)[C@H]1CC=C2C(=O)Oc3ccccc3[C@@H]21` showed a composite z-score of -0.0645.

Compound `CCOC(=O)[C@H]1CC=C2C(=O)Oc3ccc(Br)cc3[C@@H]21` returned a composite z-score of -0.134.

On to `C[C@@H]1OC=C2[C@@H](O)[C@H]3O[C@H]3C(=O)[C@]23[C@H]1[C@H]1C2=C([C@@H](O)[C@H]4O[C@H]4C2=O)[C@@H]3O[C@@H]1C`, for which the composite z-score came to 0.0274.

Consider `COC(=O)[C@@]1(Cc2ccccc2)[C@H]2c3cc(C(=O)N(C)C)n(C)c3C[C@H]2CN1C(=O)c1ccccc1`, for which the composite z-score came out at 0.189.

`c1ccc(-c2cc3c(nc2-c2ccccc2)CCNC3)cc1` gave a composite z-score of -0.374.

On to `COC(=O)NCC=Cc1nc(CCC=CC(=O)O[C@H]2CC3CC(=O)O[C@@H](C=CCC(C)C)C[C@@H]4CC[C@H](C)[C@@H](C[C@@H](OC)C[C@H](C2)O3)O4)co1`, for which the composite z-score was -0.12.

Take `CCCc1cc2c(n1CCO)C(C)C1CN(C(=O)c3ccccc3)C(C)(C(=O)OC)C21` (centres undefined): the composite z-score was 0.593.
